Data from PubChem BioAssay (NCATS).
Results filed as inconclusive are left out. The source made the active and inactive calls. The call rests on the fitted dose curve; in most records, active means well fitted curve in the direction sought with a large enough effect; inconclusive means small, poorly fitted or top-dose-only effect, or another doubt; inactive means no such curve, though single readings can be large; an effect the other way counts as inactive or inconclusive.

What was measured:
KB-3-1 = experiment: Cytotoxic Profiling of Annotated Libraries Using Quantitative High-Throughput Screening (AID 1296008); details: Five cell lines viability, CellTiter-Glo ATP luminescence, 48-72 h; max response: stronger effect = lower value; further: nearly all actives have a fitted effect of over 60% in size; further: potency means the concentration at half of the fitted maximal effect; on max response: on the % scale 0 is the no-effect control and ±100 the full control effect
In short: (§1)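 Cytotoxicity was measured as CellTiter-Glo ATP luminescence, read after 10 min at room temperature. Compound treatment of the cells lasted 48 or 72 hr at 37 degrees Celsius in a qHTS format.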

MCC-26 = experiment: qHTS assay to identify novel small-molecules to repurpose for Merkel cell carcinoma treatment (AID 1296009); details: MCC and control cell lines, CellTiter-Glo viability, 72 h; series mostly up to 46 µM; further: nearly all actives have a fitted effect of over 60% in size; further: potency means the concentration at half of the fitted maximal effect
In short: (§2)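 After compound transfer in DMSO, plates were kept 72 hr at 37 degree celsius. Luminescent ATP signal from CellTiter-Glo served as viability measure, normalized against DMSO and no-cell controls.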

MKL-1 = experiment: as above; details: MCC and control cell lines, CellTiter-Glo viability, 72 h; series mostly up to 46 µM
In short: as §2

MKL-2 = experiment: as above; details: MCC and control cell lines, CellTiter-Glo viability, 72 h; series mostly up to 46 µM
In short: as §2

UISO = experiment: as above; details: MCC and control cell lines, CellTiter-Glo viability, 72 h; series mostly up to 46 µM
In short: as §2

TAB165 = experiment: qHTS profiling for inhibitors of Plasmodium falciparum proliferation (AID 504749); further: nearly all actives have a fitted effect of over 60% in size; further: potency means the concentration at half of the fitted maximal effect; details: P. falciparum in erythrocytes, SYBR Green DNA, 72 h; series mostly up to 28.7 µM
In short: (§3)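 Three-day growth assay of blood-stage parasites in erythrocytes (0.3% parasitemia, 2.5% hematocrit) at 37 C, 5% CO2, quantified by SYBR Green DNA staining after overnight detergent lysis.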

HEK293 = experiment: Cytotoxic Profiling of Annotated Libraries Using Quantitative High-Throughput Screening (AID 1296008); details: Five cell lines viability, CellTiter-Glo ATP luminescence, 48-72 h; max response: stronger effect = lower value; further: nearly all actives have a fitted effect of over 60% in size; further: potency means the concentration at half of the fitted maximal effect; on max response: on the % scale 0 is the no-effect control and ±100 the full control effect
In short: as §1

HaCat [1] = experiment: as above; details: Five cell lines viability, CellTiter-Glo ATP luminescence, 48-72 h; max response: stronger effect = lower value
In short: as §1

NIH3T3 = experiment: as above; details: Five cell lines viability, CellTiter-Glo ATP luminescence, 48-72 h; max response: stronger effect = lower value
In short: as §1

HACAT [2] = experiment: qHTS assay to identify novel small-molecules to repurpose for Merkel cell carcinoma treatment (AID 1296009); details: MCC and control cell lines, CellTiter-Glo viability, 72 h; at 44.8 µM (top of the series) unless noted; further: nearly all actives have a fitted effect of over 60% in size; further: potency means the concentration at half of the fitted maximal effect
In short: as §2

MCC-13 = experiment: as above; details: MCC and control cell lines, CellTiter-Glo viability, 72 h; series mostly up to 46 µM
In short: as §2

C33A = experiment: Primary qHTS to identify gynecologic anti-cancer compounds using libraries of approved drugs and bioactive compounds (AID 1345084); details: Gynecologic cancer cell panel viability, ATPlite luminescence, 48 h; series mostly up to 57.5 µM; further: on the % scale 0 is the no-effect control and ±100 the full control effect; nearly all actives have a fitted effect of over 55% in size
In short: (§4)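 Luminescence from the ATPlite ATP-monitoring reagent indicates viable cell number; lower signal means cytotoxicity. Cells received compound 16 h after seeding and were exposed for 48 h across five concentrations.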

CAOV3 = experiment: as above; details: Gynecologic cancer cell panel viability, ATPlite luminescence, 48 h; series mostly up to 57.5 µM
In short: as §4

CASKI = experiment: as above; details: Gynecologic cancer cell panel viability, ATPlite luminescence, 48 h; series mostly up to 57.5 µM
In short: as §4

CRL-7250 = normal cell line; experiment: qHTS assay to identify novel small-molecules to repurpose for Merkel cell carcinoma treatment (AID 1296009); details: MCC and control cell lines, CellTiter-Glo viability, 72 h; series mostly up to 44.8 µM; further: nearly all actives have a fitted effect of over 60% in size; further: potency means the concentration at half of the fitted maximal effect
In short: as §2

WaGa = experiment: as above; details: MCC and control cell lines, CellTiter-Glo viability, 72 h; series mostly up to 46 µM
In short: as §2

W2 = experiment: qHTS profiling for inhibitors of Plasmodium falciparum proliferation (AID 504749); further: nearly all actives have a fitted effect of over 60% in size; further: potency means the concentration at half of the fitted maximal effect; details: P. falciparum in erythrocytes, SYBR Green DNA, 72 h; series mostly up to 28.7 µM
In short: as §3

C[C@@H]1[C@@H](CC(C[C@H]2O[C@@H]3O[C@]4(C)CC[C@@H]5[C@H](C)CC[C@@H]([C@H]2C)[C@@]35OO4)C[S+](=O)([O-])c2ccc(COC(=O)N(C)C)cc2)O[C@@H]2O[C@]3(C)CC[C@H]4[C@H](C)CC[C@@H]1[C@@]24OO3 (some centres undefined)
inactive: Potency (MCC-26)
active: Potency (KB-3-1) 1320 nM | Potency (MKL-1) 1180 nM | Potency (MKL-2) 590 nM | Potency (UISO) 526 nM

C[C@]12C/C(=C/O)C(=O)C[C@@H]1CC[C@@H]1[C@@H]2CC[C@@]2(C)[C@H]1CC[C@]2(C)O
inactive: Potency (TAB165) | max response (HEK293) -8.16% | outcome (HaCat [1]) | max response (KB-3-1) -12.7% | max response (NIH3T3) 1.95% | outcome (HACAT [2]) | Potency (MCC-13) | Potency (MCC-26) | Potency (C33A) | Potency (CAOV3) | Potency (CASKI)

O=C(O)P(=O)(O)O
inactive: max response (KB-3-1) -7.16% | outcome (CRL-7250)

COC[C@@H](NC(C)=O)C(=O)NCc1ccccc1
inactive: max response (HEK293) -4.08% | outcome (HaCat [1]) | max response (KB-3-1) 8.88% | max response (NIH3T3) 2.94% | outcome (HACAT [2]) | Potency (MCC-13) | Potency (MCC-26) | Potency (MKL-1) | Potency (MKL-2) | Potency (UISO) | Potency (WaGa) | Potency (C33A) | Potency (CAOV3) | Potency (CASKI)

CCOC(=O)C1(c2ccccc2)CCN(CCC(C#N)(c2ccccc2)c2ccccc2)CC1
inactive: max response (HaCat [1]) -18.2% | max response (KB-3-1) -29% | max response (NIH3T3) -8.7% | Potency (MCC-13) | Potency (MCC-26) | Potency (MKL-1) | Potency (C33A) | Potency (CAOV3) | Potency (CASKI)
active: Potency (TAB165) 2510 nM | Potency (W2) 4780 nM

c1ccc(C2CC2)c(OCC2=NCCN2)c1
inactive: Potency (TAB165) | max response (HEK293) -2.25% | outcome (HaCat [1]) | max response (KB-3-1) 1.77% | max response (NIH3T3) -5.7% | outcome (HACAT [2]) | Potency (MCC-13) | Potency (MCC-26) | Potency (MKL-1) | Potency (MKL-2) | Potency (UISO) | Potency (WaGa) | Potency (C33A) | Potency (CAOV3) | Potency (CASKI)
active: Potency (W2) 13500 nM

CC(C)Nc1cccnc1N1CCN(C(=O)c2cc3cc(NS(C)(=O)=O)ccc3[nH]2)CC1
inactive: outcome (CRL-7250)

O=c1c(O)c(-c2ccc(O)c(O)c2)oc2cc(O)cc(O)c12
inactive: outcome (CRL-7250)

CNS(=O)(=O)CCc1ccc2[nH]cc(C3CCN(C)CC3)c2c1
inactive: outcome (CRL-7250)

NNCCc1ccccc1
inactive: outcome (CRL-7250)

O=C1NC(=O)C(c2ccccc2)(c2ccccc2)N1
inactive: outcome (CRL-7250)
